From PubChem
This excerpt belongs to a sample that is enriched for hits.
HSV augment = enhancers of HSV replication in host cells, fold increase, host cell viability; HSV replication augmentation in cells; maximum fold increase; hit rate 0.005% among 220,000; in the data active means maximum fold increase above about 1.5; inconclusive means no clear call, values can overlap the other calls; tested in PC3 cells
TbHK1 inh = Trypanosoma brucei hexokinase 1 inhibitors, primary screen, biochemical, G6PDH-coupled NADH absorbance, MLSCN library; AID 1430, 2008; hit rate 0.11% among 220,000; hexokinase 1 [Trypanosoma brucei]; recombinant TbHK1, G6PDH-coupled NADH A340; inhibition, % at 10 µM;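 active means inhibition of 50% or more in the single-dose primary screen; inactive means inhibition below 50%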
Ins promoter up = insulin promoter activators in MIN6 cells, imaging, high-content screening, mouse beta cells | MIN6 insulin promoter-GFP reporter; active compounds read high | hit rate 0.3% among 190,000 | AID 1625, 2009 | z-score at 5 µM;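 active means z-score above 3 at 5 µM with at least 500 cells counted in the well; inconclusive means wells under 500 cells, flagged as cytotoxic or low count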
INS promoter inh = inhibitors of insulin promoter-driven GFP, primary screen, imaging, TRM-6 cells (human fetal islet line), eGFP reporter, cell count. reporter expression induced with tamoxifen. inhibition, % at 2 µM. hit rate 0.9% among 130,000;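 active means inhibition above the mean plus 3 SD, with well images judged a real hit on visual review, cut at about 60% in these data, passing the limit was not always enough; inconclusive means inhibition over the cutoff but images rejected on review; inactive means inhibition not above the cutoff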
ROMK primary = ROMK potassium channel modulators, primary screen, cell-based, thallium flux, MLSMR library; hit rate 2% among 130,000; ATP-sensitive inward rectifier potassium channel 1 (Homo sapiens), P48048; AID 1918, 2009; B-score at 10 µM; Tet-inducible ROMK, thallium flux fluorescence; actives lie on both sides;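 active means signal ratio slope over the read window, or its plate-corrected B-score, at least 3 SD from the plate mean, either direction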;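 further: B-score of the F/F0 ratio slope over 7 to 12 s after thallium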
Target sequence (P48048 whole entry, looked up): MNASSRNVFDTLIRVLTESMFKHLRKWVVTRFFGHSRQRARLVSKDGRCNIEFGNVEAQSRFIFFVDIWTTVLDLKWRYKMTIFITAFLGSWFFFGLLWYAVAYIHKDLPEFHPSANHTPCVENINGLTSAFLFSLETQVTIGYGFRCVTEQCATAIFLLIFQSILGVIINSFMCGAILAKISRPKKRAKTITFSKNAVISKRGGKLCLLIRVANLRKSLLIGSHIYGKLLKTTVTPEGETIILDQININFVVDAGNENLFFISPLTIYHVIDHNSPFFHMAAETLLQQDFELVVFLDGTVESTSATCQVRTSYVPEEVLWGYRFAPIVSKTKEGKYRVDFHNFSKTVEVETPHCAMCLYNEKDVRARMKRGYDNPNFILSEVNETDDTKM
ROMK hit retest = ROMK channel modulator hit retest, confirmation, cell-based, thallium flux, duplicate, resupplied hits | fluorescence ratio; active compounds read low | hit rate 54% among 3,000 | normalized thallium flux (F/F0 slope) at 10 µM | shares compounds with ROMK primary | AID 1917, 2009;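 active means Flux at 10 µM at least 3 SD below or above vehicle control mean in one or both replicates; inconclusive means no clear call, values can overlap the other calls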
A number is an active result.

Screening COc1ccccc1N1CCN(C2CCN(C(=O)c3cccs3)CC2)CC1 returned HSV augment inactive, TbHK1 inh inactive, Ins promoter up inactive, INS promoter inh inactive and ROMK primary inactive.
`COc1ccc(CC(=O)NCc2nc(-c3ccccc3)no2)cc1` gave HSV augment inactive, TbHK1 inh inactive, Ins promoter up inactive and ROMK primary inactive.
Screening CCOc1cccc(-c2nnc3n2N=C(c2cc(OC)ccc2OC)CS3)c1 returned HSV augment inactive, TbHK1 inh inactive, Ins promoter up inactive, INS promoter inh inactive, ROMK primary 3.8 and ROMK hit retest inactive.
Cc1cc[n+](-c2[nH]c(=O)sc2/C=N/N=C(\[O-])c2ccccc2)cc1C was read as HSV augment inconclusive, TbHK1 inh inactive, Ins promoter up inactive, ROMK primary -6.6 and ROMK hit retest 0.047.
`O=C(NNS(=O)(=O)c1ccccc1[N+](=O)[O-])c1cccnc1` gave HSV augment inactive, TbHK1 inh inactive, Ins promoter up inactive and ROMK primary inactive.
CSc1nccc(-c2nn(-c3ccc(C)cc3)ccc2=O)n1 was read as HSV augment inactive, TbHK1 inh inactive, Ins promoter up inactive, INS promoter inh inactive, ROMK primary 4.4 and ROMK hit retest inactive.
Screening COc1ccc(OCc2nnc(SCC(=O)c3c(N)n(C)c(=O)n(C)c3=O)n2-c2ccccc2F)cc1 returned HSV augment inactive, TbHK1 inh inactive, Ins promoter up inactive and ROMK primary inactive.
CCN(CC)C(=S)Nc1ccc(C(=O)OC)cc1 was read as HSV augment inactive, TbHK1 inh inactive, Ins promoter up inactive and ROMK primary inactive.
Screening CN(C)C(CNc1ccc([N+](=O)[O-])cc1C#N)c1ccccc1 (stereo not given) returned HSV augment inactive, TbHK1 inh inactive and ROMK primary inactive.
For CCN(CCNC(=O)C1CCCN(Cc2nc(-c3ccc(OC)cc3)oc2C)C1)c1ccccc1 (stereo not given) the results were HSV augment inactive, TbHK1 inh inactive, Ins promoter up inactive, ROMK primary -3.9 and ROMK hit retest 0.059.
CC(=O)Nc1nnc(Cc2c[nH]c3ccccc23)s1 was read as HSV augment inactive, TbHK1 inh inactive, Ins promoter up inactive, INS promoter inh inactive and ROMK primary inactive.
`COc1ccc(CCN(C)CC(O)c2ccccc2)cc1OC` (stereo not given) gave HSV augment inactive, TbHK1 inh inactive, Ins promoter up inactive and ROMK primary inactive.
For O=C(/C(=C/c1ccncc1)n1ccnc1)c1ccc(Cl)cc1Cl the results were HSV augment inactive, TbHK1 inh inactive, Ins promoter up inactive, ROMK primary -7.9 and ROMK hit retest 0.03.
For O=C(NCCc1ccccc1)C(=O)NN=C1CCCC1 the results were TbHK1 inh inactive, Ins promoter up inactive, INS promoter inh inactive, ROMK primary 2.8 and ROMK hit retest inactive.
O=C(COC(=O)c1ccc2ccccc2n1)c1ccccc1 was read as HSV augment inactive, TbHK1 inh inactive, Ins promoter up inactive, INS promoter inh inactive and ROMK primary inactive.
CN1C(=O)C2(NC(=O)c3ccccc3N2C)c2ccccc21 (stereo not given) was read as HSV augment inactive, TbHK1 inh inactive and Ins promoter up inactive.
`O=C(COc1ccc([N+](=O)[O-])cc1)Nc1ccc(CN2CCOCC2)cc1` gave HSV augment inactive, TbHK1 inh inactive, Ins promoter up inactive and ROMK primary inactive.
CCOc1ccccc1NC(=O)COC(=O)C(CC(C)C)N1C(=O)C2CC=CCC2C1=O (stereo not given) was read as HSV augment inactive, TbHK1 inh inactive, Ins promoter up inactive and ROMK hit retest 0.063.
`CC(C)(C)OC(=O)N1CCC2(CC1)C(C#N)=C(N)OC1=C2C(=O)CCC1` gave HSV augment inactive, TbHK1 inh inactive, Ins promoter up inactive, INS promoter inh inactive and ROMK primary inactive.
CC(=O)c1cc2c(cc1NC(=O)c1cc3nc(C(C)C)cc(C(F)(F)F)n3n1)OCO2 was read as HSV augment inactive, TbHK1 inh inactive, Ins promoter up inactive and ROMK hit retest inactive.
`Cc1c(C(=O)OCC(=O)Nc2ccc3c(c2)OCO3)cccc1[N+](=O)[O-]` gave HSV augment inactive, TbHK1 inh inactive, Ins promoter up inactive, INS promoter inh inactive and ROMK primary inactive.
COc1ccc(/C=N/NC(=O)c2cccnc2)cc1CSc1nc2ccccc2s1 was read as HSV augment inactive, TbHK1 inh inactive, Ins promoter up inactive and ROMK hit retest inactive.
For COc1ccc(C(=O)Nc2cc(C(C)=O)c(C)oc2=O)cc1 the results were HSV augment inactive, TbHK1 inh inactive, Ins promoter up inactive and ROMK primary inactive.
For N#CCCN(Cc1ccccc1)C(=O)c1cccs1 the results were HSV augment inactive, TbHK1 inh inactive and Ins promoter up inactive.
`Cn1[nH]c(CSc2ccc(Cl)cc2)cc1=O` gave HSV augment inactive, TbHK1 inh inactive, Ins promoter up inactive and ROMK primary inactive.
`NC1=NC2=C(CCCC2)C2(CCCCC2)S1` gave HSV augment inactive, TbHK1 inh inactive, Ins promoter up inactive, ROMK primary -3.1 and ROMK hit retest 0.064.
`CC1CCC(C(C)C)C(OC(=O)Cn2c(-c3ccc(Br)cc3)[n+](C)c3ccccc32)C1` (stereo not given) gave HSV augment inactive, TbHK1 inh inactive, Ins promoter up inactive, INS promoter inh inactive, ROMK primary -6.8 and ROMK hit retest 0.044.
`O=C(NCc1ccc2c(c1)OCO2)c1cc(=O)[nH]c2ccccc12` gave HSV augment inactive, TbHK1 inh inactive and Ins promoter up inactive.
`Cn1c(=O)c2c(ncn2Cc2ccc(Cl)c(Cl)c2)n(C)c1=O` gave HSV augment inactive, TbHK1 inh inactive, INS promoter inh inactive, ROMK primary -2.1 and ROMK hit retest inconclusive.
Screening CC(=O)Nc1ccc(S(=O)(=O)NCCCN2CCN(Cc3ccccc3)CC2)cc1Cl returned HSV augment inactive, TbHK1 inh inactive, Ins promoter up inactive, ROMK primary -13 and ROMK hit retest inactive.
`COc1ccccc1CNC(=O)/C=C/c1ccc(S(=O)(=O)N2CCOCC2)cc1` gave HSV augment inactive, TbHK1 inh inactive, Ins promoter up inactive and ROMK primary inactive.
CCOc1cc(/C=N/N=C(N)N)ccc1OCc1ccc(Cl)cc1 was read as HSV augment inactive, TbHK1 inh inactive, Ins promoter up inactive, INS promoter inh inactive, ROMK primary -3.9 and ROMK hit retest 0.053.
For COc1ccc2c(n1)Sc1nc3ccccc3nc1N2 the results were HSV augment inconclusive, TbHK1 inh inactive and ROMK hit retest 0.057.
